Data published in the supplement of paper PMC10412459.

Test system: K562 SF3B1 K700E vs K562 SF3B1 WT
Experiment: surviving fraction ratio K562 SF3B1 K700E / K562 SF3B1 WT (each relative to DMSO); higher = less selective killing of SF3B1 K700E cells
Settings: 5 days
Procedure: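 Drug-sensitivity screen of an in-house 80-compound library in isogenic K562 SF3B1 K700E versus SF3B1 WT cells. 250 cells/well in 384-well plates were exposed 24 h after seeding to 0.5-1000 nM compound for 5 days, and viability was read by CellTiter-Glo. Surviving fraction is relative to DMSO, and the value is the ratio of surviving fraction in K700E to WT cells; the paper calls ratio <0.6 with P<0.01 selective.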

SMILES | surviving fraction ratio K562 SF3B1 K700E / K562 SF3B1 WT (0.5nM) | surviving fraction ratio K562 SF3B1 K700E / K562 SF3B1 WT (1nM) | surviving fraction ratio K562 SF3B1 K700E / K562 SF3B1 WT (5nM) | surviving fraction ratio K562 SF3B1 K700E / K562 SF3B1 WT (10nM) | surviving fraction ratio K562 SF3B1 K700E / K562 SF3B1 WT (50nM) | surviving fraction ratio K562 SF3B1 K700E / K562 SF3B1 WT (100nM) | surviving fraction ratio K562 SF3B1 K700E / K562 SF3B1 WT (500nM) | surviving fraction ratio K562 SF3B1 K700E / K562 SF3B1 WT (1000nM)
C[C@H](CN(C)C)Oc1nc(Nc2cc3cccc(Cl)c3cn2)cnc1C#N | 0.863 | 0.781 | 0.786 | 0.781 | 0.826 | 0.784 | 0.497 | 0.442
NS(=O)(=O)OC[C@@H]1C[C@@H](n2ccc3c(N[C@H]4CCc5ccccc54)ncnc32)C[C@@H]1O | 0.743 | 0.708 | 0.772 | 0.687 | 0.74 | 1.51 | 1.22 | 1.07
COCC[n+]1c2c(n(Cc3cnccn3)c1C)C(=O)c1ccccc1C2=O | 0.819 | 0.805 | 1.33 | 1.8 | 1.14 | 0.899 | 0.84 | 0.809
C[C@]12CC[C@H](O)CC1=CC[C@@H]1[C@@H]2CC[C@]2(C)C(c3cccnc3)=CC[C@@H]12 | 1.04 | 0.918 | 0.91 | 0.915 | 0.899 | 1.01 | 0.995 | 0.937
COc1cc2c(cc1O)CC[C@@H]1[C@@H]2CC[C@]2(C)[C@@H](O)CC[C@@H]12 [2-methoxyestradiol] | 0.765 | 0.733 | 0.666 | 0.851 | 0.706 | 0.595 | 0.626 | 1.48
CCCCCCCCCCCCCCCC(=O)Nc1ccn([C@@H]2O[C@H](CO)[C@@H](O)[C@@H]2C#N)c(=O)n1 [sapacitabine] |  | 0.911 |  | 1.11 |  | 0.745 |  | 1.78
